In PubChem BioAssay (NCI) one finds growth data, which are given here for 26 compounds.

Holding throughout (experiment): NCI-60 one-dose screen, 48 h (100 = growth as untreated, 0 = no growth, -100 = all killed)
Common to all, as to conditions: 10 µM

The subject of test [1] is RPMI-8226 leukemia.
Test [2] deals with OVCAR-8 ovarian.
The subject of test [3] is OVCAR-5 ovarian.
Test [4] has as its system OVCAR-4 ovarian.
The test system of test [5] is SK-OV-3 ovarian.
Test [6] deals with IGROV1 ovarian.
Test [7] concerns OVCAR-3 ovarian.
Test [8] has as its system HS 578T breast.
Test [9] has as its system NCI/ADR-RES ovarian.
Test [10] deals with T-47D breast.

Compounds without any hit were thinned out: in the full panel of roughly 83,000, 20% have a hit.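 Step 1: grow cells in 96-well plates. Step 2: add test compound at a single concentration. Step 3: incubate 48 h. Step 4: record percent growth.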 A number with no mark means an inactive call. Active and inactive are the calls of the source. Rule for the calls: active = growth percent below 10; inactive = the rest.

For the compound `c1ccc2c(c1)oc1c3c(ccc12)NCCC3`, the growth was 93.8% in [1]; 98.2% in test [2]; 102% in [3]; 94.3% in test [4]; 107% in test [5]; 98.6% in [6]. Besides, the growth in test [7] was 103%; in [8], 109%; in [9], 97.7%; in test [10], 59.9%.

For `COc1ccc(-c2nn(-c3cccc(NC(=O)c4cc(C(F)(F)F)cc(C(F)(F)F)c4)c3)cc2-c2ccncc2)cc1Cl`, the growth in test [1] is 47.7%; in test [2], 66.4%; in test [3], 87.4%; in [4], 76.4%; in test [5] it was 75.2%; in test [6], 77.2%. In addition, the growth in test [7] is 54.1%; in test [8], 71.5%; in test [9], 59.9%; in test [10], 51.5%.

Consider `C#Cc1ccc(-n2c(/C=C/c3ccc(O)c(OC)c3)nc3ncccc3c2=O)cc1`, for which the growth in [1] is 83.5%; in test [2], 97.1%; in test [3], 108%; in [4] it was 80.8%; in test [5], 107%; in test [6], 95.6%. Besides, the growth in [7] is 100%; in test [8], 104%; in test [9], 109%; in test [10], 91.1%.

In the case of `Cc1cc2ccccc2nc1-c1ccccc1F`, the growth in test [1] was 101%; in test [2] it was 102%; in [3] it was 106%; in [4], 117%; in test [5], 96.4%; in [6], 129%. The growth is 105% in [7], 106% in [8] and 112% in test [9].

With `O=C(Nc1ccc(CN2CCc3nc4cc(O)c(O)cc4cc32)cc1)c1ccc(Cl)c(Cl)c1`, the growth in test [1] is 103%; in test [2] it was 106%; in test [3], 106%; in test [4], 117%; in test [5], 106%; in [6], 102%. In addition, the growth is 104% in test [7], 102% in test [8], 106% in test [9] and 88.6% in test [10].

`O=C(Nc1ccncc1)C(=O)c1cn(S(=O)(=O)c2cccc3ccccc23)c2ccccc12`: the growth in test [1] was 43.1%; in test [2], 92.4%; in test [3], 102%; in test [4], 79.6%; in test [5], 87.9%; in test [6], 73.8%. Moreover, the growth in test [7] was 88.2%; in test [8], 100%; in test [9] it was 78.4%; in [10], 70.9%.

For `COc1ccc(/C=C2/CN(C(=O)c3ccc(C)cc3)C/C(=C\c3ccc(OC)cc3)C2=O)cc1`, the growth was -6.11% (active) in [1]; 88.9% in test [2]; 109% in test [3]; 83.8% in test [4]; 99.1% in [5]; 89.8% in [6]. Besides, the growth in [7] is 90.7%; in test [8] it was 92%; in test [9] it was 86.7%; in test [10], 69.3%.

Take `CCN(CC)CCOc1nc2ccccc2c2c1-c1ccc(OC)cc1C2=O`: the growth in [1] is -14.3% (active); in test [2], 6.78% (active); in test [3], 25.8%; in test [4] it was 6.09% (active); in [5], 43.5%; in test [6], -37.9% (active). For the same compound, the growth was -18.6% (active) in test [7], 1.77% (active) in test [8], -12.8% (active) in test [9] and 47.1% in [10].

With `O=C(O)C(SC(C(=O)O)c1ccccc1)c1ccccc1` (stereo not given), the growth was 102% in test [1]; 110% in [2]; 106% in test [3]; 102% in test [4]; 99.7% in test [5]; 115% in test [6]. The growth in test [7] was 114%; in [8], 113%; in test [9] it was 106%.

`NC1(C(=O)O)CSSC1`: the growth is 100% in test [1]; 40.7% in test [2]; 113% in test [3]; 76.8% in test [4]; 108% in test [5]; 90% in test [6]. Further, the growth was 93% in test [7], 53.6% in [8] and 59.8% in [9].

Turning to `COC(=O)c1c(-c2ccccc2)csc1NC(=O)c1c(-c2ccccc2)noc1C`, the growth in test [1] was 27.9%; in [2], 25.6%; in test [3], 63%; in test [4], 79.9%; in [5] it was 58.6%; in test [6] it was 20.6%. Moreover, the growth in test [7] was 36.7%; in test [8] it was 65.9%; in test [9], 36.8%; in test [10], 71.8%.

On to `CC(C)(C)NC/C(=C\c1ccccc1)C(=O)c1ccccc1`, for which the growth in test [1] is -0.943% (active); in test [2], -29.1% (active); in [3], -42.7% (active); in [4], 30.7%; in test [5], 57.9%; in test [6], 0.595% (active). In addition, the values for the growth in [7], in [8] and in test [9] were -43.1% (active), 38.2% and -30.7% (active), respectively.

As to `COc1ccc(Cl)cc1-n1nnc(-c2nc3ccccc3[nH]2)c1N`, the growth in test [1] was 53.9%; in test [2], 82.4%; in test [3], 96.2%; in test [4], -79.9% (active); in [5] it was 62.6%; in [6], 85.5%. Besides, the growth in test [7] is 86.7%; in test [8], 43.3%; in test [9], 92.1%; in [10] it was 67.5%.

As for `C=C1c2c(C)nn(-c3ccc(OC)cc3)c2N(C)C23C[C@@H]1C1(C)c4c(C)nn(-c5ccc(OC)cc5)c4N(C)C(C)(C[C@H]12)C3` (stereo not given in full), the growth in test [1] is 4.67% (active); in test [2], 31.8%; in [3], 61.7%; in test [4], 28.1%; in test [5], 60.2%; in test [6], 70.8%. Further, the growth in [7] is 24%; in test [8], 67.4%; in [9], 35%; in [10], 13.4%.

Take `COc1cc2cc3c(nc2cc1OC)CCN3Cc1ccc(NC(=O)Nc2ccc(F)cc2F)cc1`: the growth in test [1] is 66%; in [2], 79.7%; in test [3], 105%; in test [4], 61.2%; in test [5], 84%; in [6], 89.8%. The growth in test [7] was 84.1%; in test [8], 99.7%; in test [9], 73%; in test [10] it was 52.1%.

`CCOC(=O)N1C/C(=C/c2ccc(OC)cc2)C(=O)/C(=C/c2ccc(OC)cc2)C1`: the growth in test [1] is -14.8% (active); in test [2], 19.6%; in test [3] it was 95%; in test [4], 58%; in test [5], 26.9%; in test [6] it was 17.2%. The growth in [7] is 0.817% (active); in [8], -15.8% (active); in test [9] it was 21.7%; in test [10], 43.7%.

Regarding `O=C(c1ccc(Cl)cc1Cl)N1CCOCC1`, the growth was 95.9% in test [1]; 104% in [2]; 96% in test [3]; 98.9% in [4]; 98.5% in test [5]; 105% in test [6]. The growth in test [7] is 109%; in test [8], 107%; in test [9], 96.5%; in test [10], 92.3%.

In the case of `Cc1ccc(N=Nc2c(N)nc(N)[nH]c2=O)cc1C`, the growth in test [1] was 97.8%; in test [2], 104%; in [3] it was 105%; in test [4], 105%; in test [5], 99.2%; in test [6] it was 92.6%. Also, the growth in test [7] was 110%; in test [8], 108%; in test [9], 103%; in test [10], 96%.

For `N#CC1=C(Nc2ccccc2Cl)SC(c2ccccc2O)NC1=O` (stereo not given), the growth was 97.1% in test [1]; 111% in test [2]; 105% in test [3]; 111% in [4]; 116% in test [5]; 102% in [6]. Besides, the growth was 127% in [7], 116% in test [8], 110% in test [9] and 111% in test [10].

Consider `COc1ccc(-c2nc3sc(C4CC4)nn3c2/C=C2/C(=O)Nc3ccc(OC)cc32)cc1`, for which the growth in test [1] was 58%; in [2] it was 76.7%; in test [3], 89.5%; in test [4] it was 44.6%; in test [5], 50.9%; in [6], 81.5%. Also, the growth in [7] is 79.7%; in test [8], 25.3%; in test [9], 77.2%; in test [10], 68.7%.

As for `CCOC(=O)N1C=CC2C=CC1C1C=CC=CC2N1C(=O)OCC` (stereo not given), the growth is 89.5% in test [1]; 96.5% in test [2]; 95% in test [3]; 97.8% in [4]; 97% in test [5]; 97.8% in test [6]. Also, the growth in test [7] was 100%; in [8] it was 87.5%; in test [9] it was 95.3%; in [10], 98.9%.

Consider `O=C(/C(=C/c1ccccc1)CN1CCCCC1)c1ccccc1`, for which the growth was -6.34% (active) in test [1]; 11% in [2]; -66.5% (active) in test [3]; 12% in test [4]; 31% in test [5]; -7.89% (active) in test [6]. Further, the results for the growth in test [7], in [8] and in test [9] were -92.7% (active), 47.5% and 4.84% (active), respectively.

Take `COc1ccc(-c2nc3ccccn3c2-c2nnc(-c3cc(OC)c(OC)c(OC)c3)o2)cc1`: the growth in test [1] is 75.1%; in [2], 35.5%; in test [3], 82.7%; in test [4] it was 64.8%; in test [5], 44.3%; in [6], 87%. In addition, the growth in test [7] is 40.4%; in [8], 82.2%; in [9] it was 63.7%; in [10], 48%.

Take `CC(=O)N(C)c1ccc(Nc2ccc(Nc3ccc(N(C)C(C)=O)cc3)c3c2C(=O)c2ccccc2C3=O)cc1`: the growth in test [1] was 53.5%; in test [2], 71.2%; in test [3], 97.1%; in test [4] it was 63.7%; in [5], 78.2%; in [6], 32.6%. Moreover, the growth is 78.7% in test [7], 58.3% in test [8], 86% in test [9] and 54.7% in test [10].

Take `O=C1/C(=C\c2ccc(F)cc2)CN(C(=O)c2ccccc2)C/C1=C\c1ccc(F)cc1`: the growth in [1] is -19.5% (active); in test [2] it was 3.54% (active); in [3], 78.6%; in test [4] it was 27.3%; in test [5] it was 74.6%; in test [6] it was 21.8%. The growth was 11.3% in [7], 28.1% in test [8], 24.8% in test [9] and 57% in [10].

As to `Cc1cc(N(CCCNc2ccnc3cc(Cl)ccc23)Cc2ccc3c(c2)OCO3)nc(N2CCCCC2)n1`, the growth was -49.5% (active) in test [1]; -11.2% (active) in [2]; 4.69% (active) in test [3]; -9.93% (active) in test [4]; 31.3% in test [5]; -51.1% (active) in test [6]. For the same compound, the growth in test [7] was -71.8% (active); in [8], -32.4% (active); in test [9], 7.45% (active); in [10] it was -37.3% (active).
